# Values joined by “and” are separate entries in the source; they are usually repeats but may differ in a detail not shown here. Equal values may be shown once. Inconclusive results are not listed. A structure can be active in one record and inactive in another. Active and inactive are the calls of the source. Calls come from the whole dose curve; as a rule, active = well fitted curve in the direction sought with a large enough effect; inconclusive = small, poorly fitted or top-dose-only effect, or another doubt; inactive = no such curve, though single readings can be large; an effect the other way counts as inactive or inconclusive.
# Tests used:
# [1] = Viability qHTS for spleen associated tyrosine kinase inhibitor (SYKi) naive MV4-11 cells (AID 1963823); note: nearly all actives have a fitted effect of over 40% in size; note: potency is the fitted concentration of half-maximal effect
# Outline: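 In this viability screen, compounds acted on SYK inhibitor naive MV4-11 cells for three days (72 hr, 37 C). Remaining viable cells were measured by CellTiter-Glo luminescence following a 10 min room-temperature development.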
# [2] = Viability qHTS for spleen associated tyrosine kinase inhibitor (SYKi) drug resistant MV4-11 cells (AID 1963824); note: nearly all actives have a fitted effect of over 35% in size; note: potency is the fitted concentration of half-maximal effect
# Outline: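 CellTiter-Glo luminescence, read 10 min after reagent addition, reports viability after a 72 hr compound exposure. Cells are an MV4-11 line made resistant to SYK inhibition, seeded at 500 per well onto compound-containing plates.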
# [3] = Quantitative highthroughput screen to assess conditional lethalithy of NOMO1 cells grown in RPMI1640 with untreated serum (RPMI+s) (AID 1963876); note: nearly all actives have a fitted effect of over 35% in size; note: potency is the fitted concentration of half-maximal effect;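 for Viability: 100% = DMSO wells and 0% = empty wells without cells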
# Outline: (§1)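 Each medium arm—HPLM with 10% dialyzed FBS, or RPMI1640 with 5 mM glucose and 10% untreated or dialyzed FBS—was screened against an 11-point, 3-fold compound titration for 48 h at 37 °C, with CellTiter-Glo luminescence as endpoint.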
# [4] = Quantitative highthroughput screen to assess conditional lethalithy of P12 Ichikawa cells grown in Human Plasma-Like Medium with dialyzed fetal bovine serum (HPLM+ds) (AID 1963879); settings: Potency: viability; note: nearly all actives have a fitted effect of over 35% in size; note: potency is the fitted concentration of half-maximal effect; for Viability: series mostly up to about 46 µM
# Outline: as §1
# [5] = Quantitative highthroughput screen to assess conditional lethalithy of P12 Ichikawa cells grown in RPMI1640 with untreated serum (RPMI+s) (AID 1963881); settings: Potency: viability; note: nearly all actives have a fitted effect of over 35% in size; note: potency is the fitted concentration of half-maximal effect;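 for Viability: series mostly up to about 46 µM; 100% = DMSO wells and 0% = empty wells without cells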
# Outline: as §1
# [6] = Quantitative highthroughput screen to assess conditional lethalithy of SEM cells grown in RPMI1640 with unreated serum (RPMI+s) (AID 1963883); note: nearly all actives have a fitted effect of over 35% in size; note: potency is the fitted concentration of half-maximal effect;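 for Viability: 100% = DMSO wells and 0% = empty wells without cells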
# Outline: as §1
# [7] = Cellular viability qHTS for adrenocortical cancer (ACC) cell line SW-13 (AID 1963989); settings: SW-13 ACC cells viability, CellTiter-Glo, 48 h; activity (max response): stronger effect = lower value; note: nearly all actives have a fitted effect of over 65% in size; note: potency is the fitted concentration of half-maximal effect;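 for activity (max response): cells grown in serum-free medium with ITS supplement; % is set by controls: 0 for no effect and ±100 for the full control effect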
# Outline: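 Viability was read as CellTiter-Glo luminescence after 48 h compound treatment (up to 46 uM final) of SW-13 cells grown serum-free; titration curves were fit with a four-parameter logistic model to give IC50 and efficacy.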
# [8] = Cellular viability qHTS for adrenocortical cancer (ACC) cell line NCI-H295R (AID 1963990); note: nearly all actives have a fitted effect of over 60% in size; note: potency is the fitted concentration of half-maximal effect;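 for activity change, negative = viability loss: 0% = DMSO only wells and -100% = full killing with cytotoxic reference compound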
# Outline: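 CellTiter-Glo ATP luminescence, read 48 h after compound addition, measured viability of NCI-H295R adrenocortical cells grown serum-free with ITS. Final concentrations spanned up to 46 uM. Data normalized to DMSO and doxorubicin, fitted for IC50 and maximal response.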
# [9] = Quantitative highthroughput screen to assess conditional lethalithy of P12 Ichikawa cells grown in RPMI1640 with dialyzed fetal bovine serum (RPMI+ds) (AID 1963880); settings: Potency: P12-Ichikawa viability; note: nearly all actives have a fitted effect of over 35% in size; note: potency is the fitted concentration of half-maximal effect;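 for Viability: 100% = DMSO wells and 0% = empty wells on each plate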
# Outline: as §1
# [10] = Quantitative highthroughput screen to assess conditional lethalithy of SEM cells grown in Human Plasma-Like Medium with dialyzed fetal bovine serum (HPLM+ds) (AID 1963882)
# Outline: as §1
# [11] = Quantitative highthroughput screen to assess conditional lethalithy of SEM cells grown in RPMI1640 with dialyzed fetal bovine serum (RPMI+ds) (AID 1963884)
# Outline: as §1
# [12] = Quantitative highthroughput screen to assess conditional lethalithy of NOMO1 cells grown in Human Plasma-Like Medium with dialyzed fetal bovine serum (HPLM+ds) (AID 1963878)
# Outline: as §1
SMILES,Potency [1],Potency [2],Potency [3],Potency [4],Potency [5],Potency [6],Potency [7],Potency [8],Potency [9],Potency [10],Potency [11],Potency [12],activity (max response) [7],viability (% of control) [1],"viability, % of control [2]","activity change, negative = viability loss [8]"
CCc1nc(N)nc(N)c1-c1ccc(Cl)cc1,3.76 µM (active),3.76 µM (active) and 2.63 µM (active),inactive,1.87 µM (active),10.5 µM (active),inactive,1.46 µM (active) and 3.98 µM (active),2.59 µM (active) and 1.78 µM (active),,,,,,,,
CN1CCN(Cc2ccc(NC(=O)Nc3ccc(Oc4cc(NC(=O)C5CC5)ncn4)cc3)cc2C(F)(F)F)CC1,inactive,inactive,0.418 µM (active),0.526 µM (active),0.469 µM (active),0.0118 µM (active),0.316 µM (active),1.26 µM (active),0.418 µM (active),0.0209 µM (active),0.0083 µM (active),,,,,
CNC(=O)c1ccc(Nc2ncc(C(F)(F)F)c(NCc3nccnc3N(C)S(C)(=O)=O)n2)cc1,130 nM (active) and 332 nM (active),291 nM (active) and 525 nM (active),inactive,inactive,inactive,1.05 µM (active),,7.94 µM (active),,1.48 µM (active),0.933 µM (active),,,,,
CNC(=O)c1cc(Oc2ccc(NC(=O)Nc3cc(C(C)(C)C)nn3-c3ccc4ncccc4c3)c(F)c2)ccn1,0.0366 µM (active),73.1 nM (active) and 52.5 nM (active),inactive,inactive,inactive,,28.2 µM (active),31.6 µM (active),inactive,,,,,,,
CN(C)CCCNC(=O)c1ccc(-c2cc(O)c3ncccc3c2)cc1,5.8 µM (active),5.17 µM (active) and 14.8 µM (active),inactive,inactive,,,,12.6 µM (active),,,,,,,,
Cc1cccc(-c2[nH]c(C(C)(C)C)nc2-c2ccc3nccnc3c2)n1,20.9 µM (active) and 3.26 µM (active),18.6 µM (active) and 1.3 µM (active),inactive,,,20.9 µM (active),,inactive,inactive,23.5 µM (active),18.7 µM (active),,,,,
CC1(C)CC(=O)c2c(C(F)(F)F)nn(-c3ccc(C(N)=O)c(NC4CCC(O)CC4)c3)c2C1 (configuration not stated),0.0209 µM (active),0.0332 µM (active),0.209 µM (active),0.235 µM (active),0.148 µM (active),0.148 µM (active),0.224 µM (active),0.447 µM (active),,0.148 µM (active),0.148 µM (active),,,,,
CCOc1ccc(Nc2nc(-c3c(C)nc4ccccn34)cs2)cc1,41.1 nM (active) and 33.2 nM (active),41.1 nM (active) and 29.5 nM (active),0.0833 µM (active),0.0469 µM (active),0.059 µM (active),0.0469 µM (active),,0.708 µM (active),,,0.105 µM (active),,,,,
CC(C)(O)c1cc2nc(-c3cnc(N)nc3)nc(N3CCOCC3)c2s1,0.58 µM (active),1.16 µM (active),1.87 µM (active),0.935 µM (active),,,1.26 µM (active),1 µM (active),,,,,,,,
Cc1cn(-c2cc(NC(=O)c3ccc(C)c(Nc4nccc(-c5cccnc5)n4)c3)cc(C(F)(F)F)c2)cn1,inactive and 2.35 µM (active),inactive and 4.68 µM (active),0.935 µM (active),0.935 µM (active),1.32 µM (active),,,inactive,1.05 µM (active),,,,,,,
O=c1c(O)c(-c2ccc(O)c(O)c2)oc2cc(O)ccc12,13.2 µM (active),5.8 µM (active) and 9.34 µM (active),inactive,,,,,inactive,,,23.5 µM (active),inactive,0.454% (inactive),,,
FC(F)(F)c1ccc(Nc2nc3ccc(Oc4ccnc(-c5ncc(C(F)(F)F)[nH]5)c4)cc3[nH]2)cc1,1.64 µM (active),4.17 µM (active),inactive,,,18.7 µM (active),22.4 µM (active),11.2 µM (active),,18.7 µM (active),,inactive,,,,
CC(C)(S)[C@@H](N)C(=O)O,,,inactive,inactive,inactive,,,,inactive,,,,0.215% (inactive),88.9% [at 4.97 µM] (inactive),89% [at 4.97 µM] (inactive),-1.21% [at 3.81 µM] (inactive)
c1cncc(CN2CCC(n3ncc4c(N5CCOCC5)nc(-c5ccc6[nH]ccc6c5)nc43)CC2)c1,1.03 µM (active) and 1.32 µM (active),1.84 µM (active) and 1.86 µM (active),16.6 µM (active),,13.2 µM (active),14.8 µM (active),,3.55 µM (active),13.2 µM (active),,14.8 µM (active),,-29.6% (inactive),,,

# From PubChem BioAssay (NCATS)
